A number with no mark means an inactive call. For some assays here: Entries with a potency or affinity are not part of this list. Activity calls are given as the source filed them. Unless noted, the rule behind the calls is not given here.
Assays:
[1] = antimalarial activity against Dd2 strain (AID 2302;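 active = growth inhibition above 50% at the single 2 µM test dose, taken to imply half-maximal potency below 2 µM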;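 note: 0% = DMSO untreated growth and 100% = chloroquine plus artemisinin killed control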); conditions: P. falciparum Dd2 in RBCs, LDH growth readout, 72 h; at 2 µM; active compounds read high
[2] = HepG2 cytotoxicity, primary screen, cytotoxicity control for P. falciparum antimalarial project, cell-based, ATP luminescence (AID 2303;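 active = inhibition above 50%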;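 note: 0% = DMSO wells and 100% = digitonin-killed cells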); conditions: HepG2 viability, 24-48 h, at 10 µM, active compounds read high
[3] = target: L-lactate dehydrogenase (Plasmodium falciparum (isolate CDC / Honduras)) (UniProt Q27743); assay: PfLDH activity inhibition – cell lysate, 3D7 strain, counter-screen for P. falciparum growth inhibition project (AID 2304);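 note: 0% = vehicle and 100% = reference inhibitor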; conditions: P. falciparum 3D7 crude extract, LDH APAD/NBT absorbance; at 2 µM; active compounds read high
Sequence of L-lactate dehydrogenase (Plasmodium falciparum (isolate CDC / Honduras)) (Q27743 whole entry, looked up): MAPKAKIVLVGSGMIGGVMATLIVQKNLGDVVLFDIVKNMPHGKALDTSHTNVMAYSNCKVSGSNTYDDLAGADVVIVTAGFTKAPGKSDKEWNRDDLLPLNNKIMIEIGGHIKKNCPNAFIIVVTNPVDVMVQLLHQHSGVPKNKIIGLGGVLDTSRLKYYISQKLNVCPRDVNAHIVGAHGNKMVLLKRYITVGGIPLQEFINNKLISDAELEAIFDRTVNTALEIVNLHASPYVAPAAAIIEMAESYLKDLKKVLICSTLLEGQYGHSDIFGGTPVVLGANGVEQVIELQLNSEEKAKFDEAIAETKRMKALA

[4] = inhibition of 3D7 malaria parasite growth – strain 3D7 (AID 2306);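 note: 0% = DMSO wells and 100% = chloroquine plus artemisinin control wells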; conditions: P. falciparum 3D7 erythrocytic growth, LDH absorbance, 72 h; at 2 µM; active compounds read high
[5] = target: Calcium-dependent protein kinase 1 (Plasmodium falciparum (isolate 3D7)) (UniProt P62344); assay: PfCDPK1 kinase inhibitors, biochemical, TCAMS library (AID 1159585; cut-off not given, nearly all actives have IC50 up to about 0.98 µM;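 note: inhibitors leave more ATP so luminescence rises with inhibition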); conditions: recombinant PfCDPK1, Kinase-Glo ATP depletion luminescence
Sequence of Calcium-dependent protein kinase 1 (Plasmodium falciparum (isolate 3D7)) (P62344 whole entry, looked up): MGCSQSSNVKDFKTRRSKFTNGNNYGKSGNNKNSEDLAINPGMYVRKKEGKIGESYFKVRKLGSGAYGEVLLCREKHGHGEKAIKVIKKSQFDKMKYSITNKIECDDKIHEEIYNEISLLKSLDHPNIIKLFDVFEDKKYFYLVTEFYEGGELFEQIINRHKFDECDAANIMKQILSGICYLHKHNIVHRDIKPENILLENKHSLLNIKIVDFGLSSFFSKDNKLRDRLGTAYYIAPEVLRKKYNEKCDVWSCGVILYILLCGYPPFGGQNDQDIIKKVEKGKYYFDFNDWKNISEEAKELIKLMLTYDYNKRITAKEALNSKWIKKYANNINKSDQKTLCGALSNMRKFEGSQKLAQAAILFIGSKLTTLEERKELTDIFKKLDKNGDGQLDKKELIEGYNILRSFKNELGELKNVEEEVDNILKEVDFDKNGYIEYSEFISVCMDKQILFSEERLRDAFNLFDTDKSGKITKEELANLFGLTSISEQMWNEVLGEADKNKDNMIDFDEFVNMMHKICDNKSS

[6] = target: Plasmodium falciparum protein kinase 6 (PK6, PF3D7_1337100) (UniProt Q8IDW1); assay: PfPK6 kinase inhibitors, biochemical, TCAMS library (AID 1159586); conditions: recombinant PfPK6, Kinase-Glo ATP depletion luminescence
Sequence of Plasmodium falciparum protein kinase 6 (PK6, PF3D7_1337100) (Q8IDW1 1-305): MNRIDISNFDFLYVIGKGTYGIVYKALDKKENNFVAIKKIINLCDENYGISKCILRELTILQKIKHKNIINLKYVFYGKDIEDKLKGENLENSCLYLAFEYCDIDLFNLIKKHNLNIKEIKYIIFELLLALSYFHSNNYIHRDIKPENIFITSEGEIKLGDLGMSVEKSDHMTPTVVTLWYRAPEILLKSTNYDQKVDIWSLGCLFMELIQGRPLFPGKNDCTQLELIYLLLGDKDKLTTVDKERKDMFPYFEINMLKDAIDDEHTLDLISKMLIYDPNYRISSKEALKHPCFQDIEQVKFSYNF

[7] = target: Protein kinase 7 (PK7), Plasmodium falciparum 3D7 (PF3D7_0213400) (UniProt Q7YTF7); assay: inhibition of Plasmodium PK7 catalytic activity – biochemical, TCAMS antimalarial set, Kinase-Glo luminescence (AID 1159587); conditions: recombinant PfPK7, Kinase-Glo ATP depletion luminescence
Sequence of Protein kinase 7 (PK7), Plasmodium falciparum 3D7 (PF3D7_0213400) (Q7YTF7 1-343): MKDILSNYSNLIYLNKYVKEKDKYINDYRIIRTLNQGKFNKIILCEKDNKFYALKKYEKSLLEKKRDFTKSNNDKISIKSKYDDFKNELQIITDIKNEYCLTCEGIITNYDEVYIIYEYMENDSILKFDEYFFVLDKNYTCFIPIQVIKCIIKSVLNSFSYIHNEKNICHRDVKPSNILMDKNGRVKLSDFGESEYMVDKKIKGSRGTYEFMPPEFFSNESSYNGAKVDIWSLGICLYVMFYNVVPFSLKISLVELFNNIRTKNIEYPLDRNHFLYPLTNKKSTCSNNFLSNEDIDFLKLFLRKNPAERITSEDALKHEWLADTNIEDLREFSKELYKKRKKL

[8] = target: Calcium-dependent protein kinase 4 (Plasmodium falciparum (isolate 3D7)) (UniProt Q8IBS5); assay: PfCDPK4 kinase inhibitors, biochemical, TCAMS library (AID 1159588; cut-off not given, nearly all actives have IC50 up to about 0.91 µM); conditions: recombinant PfCDPK4, Kinase-Glo ATP depletion luminescence
Sequence of Calcium-dependent protein kinase 4 (Plasmodium falciparum (isolate 3D7)) (Q8IBS5 whole entry, looked up): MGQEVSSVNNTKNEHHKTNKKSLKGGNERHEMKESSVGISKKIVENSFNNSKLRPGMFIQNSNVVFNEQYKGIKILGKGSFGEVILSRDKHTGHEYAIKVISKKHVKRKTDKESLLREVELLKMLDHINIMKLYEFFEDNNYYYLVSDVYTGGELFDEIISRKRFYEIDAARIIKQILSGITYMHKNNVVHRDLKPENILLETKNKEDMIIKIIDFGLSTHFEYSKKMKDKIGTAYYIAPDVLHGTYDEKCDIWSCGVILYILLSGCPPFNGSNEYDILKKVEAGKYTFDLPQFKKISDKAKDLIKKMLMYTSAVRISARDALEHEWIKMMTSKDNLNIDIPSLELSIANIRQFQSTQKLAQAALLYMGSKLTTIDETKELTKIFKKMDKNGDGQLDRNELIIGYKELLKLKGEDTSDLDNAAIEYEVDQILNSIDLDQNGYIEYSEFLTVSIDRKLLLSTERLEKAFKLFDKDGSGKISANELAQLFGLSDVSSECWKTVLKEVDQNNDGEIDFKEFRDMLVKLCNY

SMILES | growth inhibition [1] | inhibition [2] | inhibition [3] | growth inhibition [4] | outcome [5] | outcome [6] | outcome [7] | outcome [8]
O=C(/C=C/c1ccc(Cl)c(Cl)c1)N1CCC(NCc2ccc3[nH]ccc3c2)CC1 | 1% | 44% | -2% | 97% (active) | inactive | inactive | inactive | inactive
Cc1c(-c2ccc(C(=O)NC3CC(C)(C)NC(C)(C)C3)cc2)[nH]c2cc(Cl)c(Cl)cc12 | 68% (active) | 34% | 0% | 98% (active) | inactive | inactive | inactive | inactive
CC(C)NCc1ccc(-c2cccc(NC(=O)c3ccc(C#N)cc3)c2)cc1 | 19% | 8% | 4% | 100% (active) | inactive | inactive | inactive | inactive
O=C(Nc1cccc(CN2CCCN(Cc3ccc(O)cc3)CC2)c1)c1ccc(Br)cc1 | 54% (active) | 19% | -2% | 94% (active) | inactive | inactive | inactive | inactive
N#Cc1cccc(C(=O)NC2CCN(c3ccnc(Nc4ccc(F)cc4)n3)C2)c1 (stereo not given) | 91% (active) | 4% | -8% | 98% (active) | inactive | inactive | inactive | inactive
C=CCc1cccc(CN2CCC(c3cc(=O)[nH]c(-c4ccccn4)n3)CC2)c1O | 75% (active) | 46% | -2% | 91% (active) | inactive | inactive | inactive | inactive
CCC(C)CN1CCN(c2ccc(NC(=O)c3cccs3)cc2)C(C)C1 (stereo not given) | 95% (active) | -4% | -2% | 95% (active) | inactive | inactive | inactive | inactive
CC(C)NCC(=O)Nc1cccc(C(=O)Nc2cccc(C(F)(F)F)c2)c1 | 89% (active) | 6% | 4% | 97% (active) | inactive | inactive | inactive | inactive
COc1cccc(CN2CCC(N3CCc4cc(NC(=O)c5cc(C)on5)ccc43)C2)c1OC (stereo not given) | 92% (active) | 9% | 4% | 93% (active) | inactive | inactive | inactive | inactive
COc1ccccc1C(C)NCC(=O)Nc1cccc(C(=O)Nc2cccc(C(F)(F)F)c2)c1 (stereo not given) | 39% | 34% | 5% | 91% (active) | inactive | inactive | inactive | inactive
COc1cc(-c2ccc3c(-c4ccc(C(=O)N5CCN(C)CC5)cc4)[nH]nc3n2)cc(OC)c1OC | 54% (active) | 27% | 4% | 91% (active) | inactive | inactive | inactive | inactive
CN1CCC(C(=O)N(Cc2ccc(-c3ccc(CNCCc4ccc(S(C)(=O)=O)cc4)cn3)cc2)C2CCN(Cc3ccccc3)CC2)CC1 | 95% (active) | 11% | -5% | 102% (active) | inactive | inactive | inactive | inactive
COc1ccc(N2CCN(CCCCNC(=O)c3ccc(NC(=O)c4ccc(C(F)(F)F)cc4)cc3)CC2)c(OC)c1 | 8% | 4% | 6% | 100% (active) | inactive | inactive | inactive | inactive
CSc1nc2nc(C)c(Cc3cccc(C(F)(F)F)c3)c(C)n2n1 | 95% (active) | 4% | 2% | 98% (active) | inactive | inactive | inactive | inactive
CCCC1N=C(N)N=C(N)N1c1ccccc1 (stereo not given) | -3% | -4% | -6% | 93% (active) | inactive | inactive | inactive | inactive
Cc1nc2nc(N)nc(N)c2c(C)c1Cc1ccc(C#N)cc1 | 4% | 69% (active) | 1% | 96% (active) | inactive | inactive | inactive | inactive
COc1cc(C=CC(=O)N2CCC3(CC2)CC(=O)c2ccccc2O3)cc(OC)c1OC | 66% (active) | 7% | -1% | 88% (active) | inactive | inactive | inactive | inactive
CN(C)CCCOc1cccc(NC(=O)Nc2ccc(-c3ccccc3)cc2)c1 | 14% | 9% | -8% | 91% (active) | inactive | inactive | inactive | inactive
CN1CCN(CCCN(Cc2csc(-c3ccc(CNCc4ccccc4)cc3)n2)S(=O)(=O)c2ccccc2Cl)CC1 | 81% (active) | 13% | -5% | 93% (active) | inactive | inactive | inactive | inactive
CC(C)c1ccc(NC(=O)c2cccc(CN3CCCN(CC4CCCCC4)CC3)c2)cc1 | 59% (active) | 62% (active) | 2% | 85% (active) | inactive | inactive | inactive | inactive

SMILES | growth inhibition [1] | inhibition [2] | inhibition [3] | growth inhibition [4] | outcome [5] | outcome [6] | outcome [7] | outcome [8]
COc1ccc(NC(=O)NCC2CCCN(CCCCCNC(=O)/C=C/c3ccc(Cl)c(Cl)c3)C2)c(OC)c1 (stereo not given) | -2% | 8% | -6% | 95% (active) | inactive | inactive | inactive | inactive
O=C(Nc1ccc(Cn2ncc(N3CCCNCC3)c(Cl)c2=O)cc1)Nc1ccc(OCc2ccccc2)cc1 | 32% | 15% | 5% | 90% (active) | inactive | inactive | inactive | inactive
COc1ccc(CC(=O)NC(CCCN2CCC3(CC2)OCc2ccccc23)c2ccc(Cl)c(Cl)c2)cc1 (stereo not given) | 53% (active) | 40% | 5% | 83% (active) | inactive | inactive | inactive | inactive
Cc1cccc(-c2ccc(CNC3CCN(CC4Cn5c(=O)ccc6ccc(F)c4c65)CC3)cn2)c1 (stereo not given) | 2% | -2% | -2% | 90% (active) | inactive | inactive | inactive | inactive
Cc1ccc(-n2nc(-c3ccccc3)c3cc(C(=O)NCCN)sc32)cc1 | 43% | 28% | 2% | 92% (active) | inactive | inactive | inactive | inactive
CC1(C)CCC(C)(C)c2c1ccc(C1CCN(CCCCNC(=O)c3ccc(-c4ccc(Cl)cc4)cc3)CC1)c2O | 72% (active) | 100% (active) | -2% | 102% (active) | inactive | inactive | inactive | inactive
CCOC(=O)c1cnc2c(OC)cc(OC)c(Cl)c2c1Nc1cccc(C)c1C | 99% (active) | 5% | 0% | 102% (active) | inactive | inactive | inactive | inactive
Cc1cccc2[nH]c(-c3cccc(-c4ccc(NC(=O)NC(C)C)cc4)c3)nc12 | 44% | 30% | -2% | 98% (active) | inactive | inactive | inactive | inactive
FC(F)(F)c1ccc2nccc(NN=Cc3ccccc3)c2c1 | 2% | 7% | -1% | 92% (active) | inactive | inactive | inactive | inactive
O=C(/C=C/c1ccc(Cl)c(Cl)c1)NCCCCCN1CCCN(C(=O)Nc2cc(Cl)nc(Cl)c2)CC1 | 3% | 8% | -1% | 103% (active) | inactive | inactive | inactive | inactive
CCOC(=O)c1ccc(N2CCN(CCCNC(=O)/C(=C/C=C/c3cc4cc(Cl)c(Cl)cc4[nH]3)OC)CC2)cc1 | 72% (active) | 39% | 4% | 93% (active) | inactive | inactive | inactive | inactive
COc1cc2c(cc1C=CC(=O)N1CCN(Cc3nc4sc(C)c(C)c4c(=O)[nH]3)CC1)OC(C)C2 (stereo not given) | 87% (active) | -1% | -9% | 82% (active) | inactive | inactive | inactive | inactive
Cn1c(NC(=O)CCCCCNC(=O)c2ccc(O)c(-c3ccc(Cl)c(Cl)c3)c2)nc2ccccc21 | 55% (active) | -6% | 7% | 100% (active) | inactive | inactive | inactive | inactive
COc1ccc(CN(C)CCCOc2ccc(NC(=O)c3cccc4c(=O)c5cccc(F)c5[nH]c34)cc2)cc1OC | 96% (active) | 6% | -3% | 100% (active) | inactive | inactive | inactive | inactive
CC(COc1ccc2c(c1)OC(C)(C)CC2c1ccccc1)NCC(O)c1cccc(Cl)c1 (stereo not given) | 96% (active) | 1% | 3% | 98% (active) | inactive | inactive | inactive | inactive
Cc1cc2c(/C=C/C(=O)NC3CCC(CCN4CCc5ccc(C#N)cc5CC4)CC3)cccc2[nH]1 (stereo not given) | 39% | 16% | 1% | 95% (active) | inactive | inactive | inactive | inactive
Cc1noc(C)c1-c1cccc(CNCc2ccc(-c3cccc(-c4nc5c(C)cccc5[nH]4)c3)cc2)c1 | 94% (active) | 24% | 7% | 101% (active) | inactive | inactive | inactive | inactive
NC(N)=Nc1nc(-c2cccc(NC(=O)NCCc3c[nH]c4ccc(OCc5ccccc5)cc34)c2)cs1 | 30% | -2% | 0% | 101% (active) | inactive | inactive | inactive | inactive
O=C(c1ccc([N+](=O)[O-])o1)N1CCN(c2nc3c(F)cc(F)cc3s2)CC1 | 86% (active) | -7% | -4% | 93% (active) | inactive | inactive | inactive | inactive
CCC[C@@H]([C@@H](CC(C)C)C(=O)N[C@H](C(=O)Nc1nccs1)C(C)(C)SCCNC(=O)OCC)N(O)C=O | 97% (active) | -8% | -7% | 95% (active) | inactive | inactive | inactive | inactive

Reference: PubChem BioAssay
